Compound activity (PubChem)
Pf Dd2 inh – Plasmodium falciparum Dd2 growth inhibition | P. falciparum Dd2 growth, SYBR Green, 72 h | Potency, µM (series often up to 28.9 µM), for the others: at the highest dose activity, negative = inhibition, usual class: inhibitors | 120,000 tested, 4.3% active | AID 1347417; active = well fitted inhibition curve with a large enough effect;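 note: plate controls were DMSO vehicle for no effect and reference drug for full effect; nearly all actives have a fitted effect of over 65% in size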
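Readout: SYBR Green fluorescence, 485 nm excitation, 535 nm emission, after ~16 h lysis at 37C. Before that, Dd2-infected red cells (2.5% hematocrit) grew 72 h with compound, 29 uM top final concentration.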
The depositor's hits bear a star; i = inactive; [ ] = dose if it differs, or a comment. The full list was thinned out, with hits kept by preference. Potency is the fitted concentration of half-maximal effect.

SMILES	Pf Dd2 inh
O=C(/C=C/c1ccco1)Nc1ccc(F)cc1	-14.3%
CC1=C[C@@H](CN2CCC(CO)CC2)[C@H](C(C)C)C[C@H]1Cc1nnc(-c2ccc([N+](=O)[O-])cc2)o1	3.55µM*
CN(C(=O)c1ccc(OC2CCN(C(=O)C3CC3)CC2)cc1)C1CCCc2ccccc21 (stereo not given)	i
COc1ccccc1N1CCN(C(=O)CSc2nc3ccccc3nc2Cc2ccc(C)cc2)CC1	-7.4%
Cc1ccc(-n2c(/C=C/c3ccc(Br)s3)nc3ccccc3c2=O)cc1	10.3%
Cc1cnc(=O)[nH]c1SCC(=O)Nc1cc(C(F)(F)F)ccc1Cl	4.9%
FC(F)(F)c1ccc(-c2noc(-c3ncn4c3COC(c3ccccc3Cl)C4)n2)cc1 (stereo not given)	-11.6%
Cc1nc2c(c(-c3ccc(Cl)cc3)n1)CN(C(=O)c1ccccc1)CC2	-7.3%
CCOc1ccccc1NC(=O)Cn1c(=O)ccc2cc(S(=O)(=O)N3CCC(C)CC3)ccc21	12.6µM*
CCN(CC)CCNC(=O)c1ccc2c(=O)n3nc(Nc4cccc(Cl)c4C)sc3nc2c1	5.62µM*
COc1ccc(-n2c(SCCC(C)C)nc3sc4c(c3c2=O)CC(C(C)C)OC4)cc1 (stereo not given)	0.6%
CC(C)c1ccc(CC(=O)N2CCCc3ncc(C(=O)NCCN4CCCC4)cc32)cc1	-6.7%[44.1 µM]
O=C(CSc1c2c(nc3cc(Cl)ccc13)CCCC2)N1CCN(c2ccccc2)CC1	11.2µM*
COCC(=O)N1CCCC(C(=O)NCCCn2nc(C)c(Cl)c2C)C1 (stereo not given)	-12.1%
Cc1cccc2ncc(C(=O)N3CC[C@H](CO)[C@@H](O)C3)c(=O)n12	-10.7%
COc1ccc(OC)c(S(=O)(=O)N2Cc3ccccc3CC2C(=O)Nc2ccc(Cl)cc2)c1 (stereo not given)	i
Fc1ccccc1CN1CCNc2cnc(Oc3ccccc3)cc2C1	14.6%[44.1 µM]
COc1ccccc1-c1[nH]nc2ncc(-c3ccccc3C)nc12	12.6µM*
CN1C[C@H](NCc2nccn2C)CCC[C@@H](C(=O)N(C)Cc2cccnc2)CC1=O	28.0%[44.1 µM]
Cc1ccc(NC(=O)c2nn(C)c3c2CS(=O)(=O)c2ccccc2-3)c(Cl)c1	-1.4%
Cc1ccc(-c2nc3ccccc3[nH]2)cc1NC(=O)COc1cccc(C)c1C	7.08µM*
O=C(/C=C/c1ccc(F)cc1)Nc1nc2n(n1)C(c1ccc(Cl)cc1)C=C(c1ccccc1)N2 (stereo not given)	11.2µM*
CC(C)CC(=O)NCC(=O)N1CCCCCCNC(=O)CC1c1ccccc1 (stereo not given)	-21.5%
Cn1ncc(N2CCCC(CC(=O)Nc3ccc(F)cc3F)C2)cc1=O (stereo not given)	-6.3%
O=C1CCN(C(=O)[C@H](Cc2ccccc2)NC(=O)c2cccs2)CCCOCCN1	7.2%
SMILES	Pf Dd2 inh
O=C(c1ccccc1)N1C[C@H]2OC(=O)N(CCc3cccc(Cl)c3)[C@H]2C1	-3.6%
CCS(=O)(=O)N1CC[C@H]2C(=O)NCCCCCCN(Cc3ccncc3)[C@@H]2C1	16.2%
COc1ccc(-c2cnc3n2CC(C(=O)NCCCN2CCN(C)CC2)CC3)cc1 (stereo not given)	20.6%
O=C(Nc1ccc2[nH]ccc2c1)c1ccc(-c2ncc3cnc(C4=CCOCC4)cn23)cc1	1.58µM*
Cc1noc(C)c1S(=O)(=O)N1CCC2(CC1)C(=O)NN=C2C1CC1	30.1%
Cn1nccc1C(=O)N1CCCCCCNC(=O)[C@@H]2C[C@@H](c3nc(Cc4ccccc4)no3)C[C@@H]21	-17.4%
O=C(c1cnco1)N(CC1CCN(Cc2ccccc2F)CC1)CC1CCCO1 (stereo not given)	-13.7%
CCOc1cc(C2C(C(=O)Nc3ccccc3)=C(C)Nc3ncnn32)cc(Br)c1O (stereo not given)	1.9%
O=C(COc1ccc(F)cc1)NC1CCN(c2cc(C(F)(F)F)ncn2)CC1	5.62µM*
COc1cc2c(cc1OC)CN(C1CCCN(Cc3c(O)cccc3OC)C1)CC2 (stereo not given)	10µM*
O=C(Nc1cccc(F)c1)N1Cc2[nH]cnc2C[C@H]1c1nc(-c2ccccc2)no1	-24.1%[44.1 µM]
CC1CCN(S(=O)(=O)C2CCS(=O)(=O)C2)CC1 (stereo not given)	-6.6%
COc1cccc(S(=O)(=O)N2CC3(C2)C(=O)Nc2ccccc23)c1	-0.4%
Cc1ccc2nc(Cl)c3cc(C(=O)N4CCCCC4)sc3c2c1	-25.9%
CCc1cccc(NC(=O)c2c(C)oc3nc(C)nc(N4CCCC4)c23)c1	-8.7%
CN1CCC(N2CC[C@H](c3nc4ccccc4[nH]3)C2)CC1	23.3%[44.1 µM]
C[S+](=O)([O-])N1CC2(CCN(C3COC3)CC2)Cc2ccccc21	9.9%
CC(=O)Nc1ccc(CN2CCN3C(=O)N(Cc4ccccc4)C[C@H]3C2)cc1	i
COc1ccc(OC)c(CNC(=O)c2c(C)oc3ncn(CC(C)C)c(=O)c23)c1	10µM*
COC(=O)Cc1c(C)c2ccc3c(c2oc1=O)CN(Cc1ccccc1OC)CO3	12.6µM*
CCOc1ccc(-c2cc3c(=O)n(CCNC(=O)c4ccc[nH]4)ccn3n2)cc1	-13.9%
CN(C)C(=O)N1CCC2(CC1)CN(C(=O)Cc1cccc(O)c1)Cc1ccccc1O2	-23.6%
CC(C)(C)OC(=O)N1CCC(c2c(C(=O)N3CCOCC3)cnn2-c2cccc(F)c2)CC1	12.0%
COc1ccc(CN2CCc3nc(C(C)C)nc(-c4ccc(O)cc4)c3C2)cc1	8.91µM*
C#CCNC(=O)[C@@H]1Cc2c[nH]c3cccc(c23)[C@H](CC(C)C)N1	i
SMILES	Pf Dd2 inh
Cc1cc(-c2ccc(C)c(S(=O)(=O)N3CCCC(C)C3)c2)on1 (stereo not given)	28.1%
CCN(CC)C(=O)CC1COc2ccc(C(=O)NCCOC)cc2N1C (stereo not given)	3.1%
Cc1cc(C(=O)Nc2ccc(-n3c(C)nc4ccccc4c3=O)cc2)ccc1[N+](=O)[O-]	-3.7%
CCCCN(CC)CCNC(=O)c1cc2c(=O)[nH]c3ccccc3c2n1C	i
O=C(NCc1nc(-c2ccncc2)n[nH]1)[C@H]1CCC[C@H](O)C1	-2.3%
O=C1NC2(CCN(Cc3ccccc3C(F)(F)F)C2)COc2ccccc21 (stereo not given)	i
O=C(c1cccc(Cl)c1)N1CCN(CCc2ccccn2)CC1	55.2%
C=CCc1ccccc1OCCN(C)Cc1ncnn1CC	-12.7%
CCOCCCNC(=O)N1[C@@H]2CC[C@H]1CC(NC(=O)c1ccc(F)cc1)C2 (stereo not given in full)	-22.2%
COc1ccc2c(c1)OCC(CNC(=O)c1ccc(-c3nnn(C)n3)cc1)C2 (stereo not given)	1.5%
COc1cc(C)c2c(c1C)C[C@H](C(C)C(=O)N1CCN(c3ccc(F)cc3)CC1)CC2 (stereo not given in full)	-9.5%[44.1 µM]
C[C@H]1CN(C(=O)CCCc2ccccc2)C[C@@H]1c1nc(-c2ccccc2)no1	i
